Screening data from PubChem.
TcdB GH inh = TcdB glycohydrolase inhibition; TcdB glycohydrolase enzymatic assay, plate reader; inhibition, % at 9.99 µM; 350,000 compounds, 0.24% hits; AID 652162; in the data active = inhibition above about 10%
Target sequence (P18177 whole entry, looked up): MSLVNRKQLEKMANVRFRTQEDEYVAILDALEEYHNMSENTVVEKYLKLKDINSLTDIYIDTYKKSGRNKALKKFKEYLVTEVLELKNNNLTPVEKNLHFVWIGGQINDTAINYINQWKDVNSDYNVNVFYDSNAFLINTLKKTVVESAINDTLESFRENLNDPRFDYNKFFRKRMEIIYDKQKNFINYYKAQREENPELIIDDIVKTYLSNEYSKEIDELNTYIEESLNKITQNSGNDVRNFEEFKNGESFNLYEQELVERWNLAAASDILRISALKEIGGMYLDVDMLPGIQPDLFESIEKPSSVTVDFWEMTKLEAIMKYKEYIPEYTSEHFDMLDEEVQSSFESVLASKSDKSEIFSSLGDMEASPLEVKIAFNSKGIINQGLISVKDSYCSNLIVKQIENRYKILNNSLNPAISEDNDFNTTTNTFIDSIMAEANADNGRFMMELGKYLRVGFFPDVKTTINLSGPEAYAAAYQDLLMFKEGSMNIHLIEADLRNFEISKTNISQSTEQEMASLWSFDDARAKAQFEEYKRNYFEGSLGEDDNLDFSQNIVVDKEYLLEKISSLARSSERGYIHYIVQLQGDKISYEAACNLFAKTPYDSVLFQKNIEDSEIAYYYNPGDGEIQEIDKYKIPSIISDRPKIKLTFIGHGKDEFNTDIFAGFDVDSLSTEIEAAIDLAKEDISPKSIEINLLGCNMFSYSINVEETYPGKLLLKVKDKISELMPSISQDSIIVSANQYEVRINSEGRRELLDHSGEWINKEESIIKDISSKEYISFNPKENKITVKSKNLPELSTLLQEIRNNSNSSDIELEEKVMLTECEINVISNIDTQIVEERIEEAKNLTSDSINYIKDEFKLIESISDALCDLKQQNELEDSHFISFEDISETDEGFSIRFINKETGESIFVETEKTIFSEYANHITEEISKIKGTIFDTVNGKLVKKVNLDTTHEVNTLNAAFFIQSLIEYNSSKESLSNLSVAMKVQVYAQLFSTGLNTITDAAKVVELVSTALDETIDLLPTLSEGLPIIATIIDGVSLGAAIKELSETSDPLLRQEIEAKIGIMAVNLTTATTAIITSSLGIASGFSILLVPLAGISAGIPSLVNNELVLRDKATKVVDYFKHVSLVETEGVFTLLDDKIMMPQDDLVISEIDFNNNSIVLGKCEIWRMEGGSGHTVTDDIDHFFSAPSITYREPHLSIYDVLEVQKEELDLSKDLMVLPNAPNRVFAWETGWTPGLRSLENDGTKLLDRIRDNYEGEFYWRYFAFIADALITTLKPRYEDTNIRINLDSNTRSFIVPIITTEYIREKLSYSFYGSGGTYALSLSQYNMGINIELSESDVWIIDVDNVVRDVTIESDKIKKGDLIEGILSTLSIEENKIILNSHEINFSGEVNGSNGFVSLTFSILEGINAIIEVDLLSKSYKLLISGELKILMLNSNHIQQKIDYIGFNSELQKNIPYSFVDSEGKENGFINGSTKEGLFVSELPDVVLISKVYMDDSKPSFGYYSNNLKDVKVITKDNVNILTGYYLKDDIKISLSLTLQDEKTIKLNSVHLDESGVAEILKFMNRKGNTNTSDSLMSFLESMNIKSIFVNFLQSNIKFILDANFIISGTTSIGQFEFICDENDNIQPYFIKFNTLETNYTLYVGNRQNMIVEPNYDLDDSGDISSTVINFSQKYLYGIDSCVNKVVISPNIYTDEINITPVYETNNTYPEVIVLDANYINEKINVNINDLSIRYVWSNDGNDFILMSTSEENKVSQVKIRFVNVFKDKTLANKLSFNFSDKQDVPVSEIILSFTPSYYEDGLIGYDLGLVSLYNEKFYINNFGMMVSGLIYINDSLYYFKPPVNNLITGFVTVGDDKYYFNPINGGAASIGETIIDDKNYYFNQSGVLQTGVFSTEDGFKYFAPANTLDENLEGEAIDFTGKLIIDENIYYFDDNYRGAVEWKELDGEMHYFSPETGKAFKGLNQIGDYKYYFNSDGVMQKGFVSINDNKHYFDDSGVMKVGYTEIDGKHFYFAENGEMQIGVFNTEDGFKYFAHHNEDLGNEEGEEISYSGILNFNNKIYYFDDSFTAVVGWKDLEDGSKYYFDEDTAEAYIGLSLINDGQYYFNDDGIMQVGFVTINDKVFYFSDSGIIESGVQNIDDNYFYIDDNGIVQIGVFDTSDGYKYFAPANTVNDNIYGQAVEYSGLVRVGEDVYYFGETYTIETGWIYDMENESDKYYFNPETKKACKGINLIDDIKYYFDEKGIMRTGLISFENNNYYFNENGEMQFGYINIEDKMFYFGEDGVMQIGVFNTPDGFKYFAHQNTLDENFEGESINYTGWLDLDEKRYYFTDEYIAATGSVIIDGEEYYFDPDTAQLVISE
PfHsp40 yeast = restores yeast growth despite PfHsp40 toxicity | growth rescue, % at 12.5 µM | 340,000 compounds, 0.68% hits | S. cerevisiae expressing PfHsp40, growth rescue, ATP luminescence | AID 504582; in the data active = growth rescue above about 28%, passing the limit was not always enough;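 also: yeast W303a lacking pdr1 and pdr3 grown in galactose medium; growth measured after three days at 30 °C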
FadD28 FP inh = blocks FadD28 binding to the bisubstrate probe | 360,000 compounds, 0.22% hits | inhibition, % at 12.5 µM | fluorescence polarization; in the data active = inhibition above about 8.5%, passing the limit was not always enough
PrP UTR inh = inhibition of PrP 5' UTR reporter expression | AID 488862 | cell-based PrP 5' UTR mRNA reporter, plate reader | 340,000 compounds, 0.35% hits | inhibition, % (test concentration not listed); in the data active = inhibition above about 52%; also: 0 = median of the neutral control wells
BioA inh = blocks M. tuberculosis BioA enzyme activity; purified M. tuberculosis BioA enzyme, plate reader; inhibition, % at 9.99 µM; 360,000 compounds, 0.096% hits; AID 602481; in the data active = inhibition above about 40%
* = called active by the depositor; / = no result shown. Rows were chosen to be rich in hits. Some 1.1% of all compounds tested hit in one or more screens of this group.

SMILES	TcdB GH inh	PfHsp40 yeast	FadD28 FP inh	PrP UTR inh	BioA inh
Cc1nn(CC(=O)NCC(C)c2ccccc2)c(=O)c2cc3occc3n12 (centres undefined)	0.6	-1.6	-2.9	-10.5	0.1
O=C(N[C@H]1CC[C@H](CCNC(=O)c2cnccn2)O[C@H]1CO)c1ccc2c(c1)OCO2	-0.3	/	/	/	-0.8
C/C(=N\Nc1nccnc1Cl)c1c(F)c(F)c(F)c(F)c1F	0.2	58.6*	0.4	-16.7	/
Cc1onc(-c2ccccc2)c1C(=O)NC(=S)NNC(=O)c1ccc(O)cc1O	/	247.8*	-1.9	-7.3	/
CN1[C@H](C(=O)NC2CCC2)[C@@H](CO)[C@@H]2Cn3c(ccc(-c4cccc(F)c4)c3=O)[C@@H]21	0.4	/	/	/	3.3
Cc1ccc(CNC(=O)[C@]2(C)CCC[C@@]3(C)C4CC[C@@]5(C)C[C@]4(CCC32)CC5=O)cc1 (some centres undefined)	0.2	95.1*	1.3	-8.6	1.8
COCC(=O)NC[C@H]1[C@H](c2ccccc2)[C@@H](CO)N1C(C)=O	0.3	/	/	/	2.2
Cc1nc(S/C(=C\c2ccc(-c3ccc(C(=O)O)c(Cl)c3)o2)C(=O)O)n[nH]1	-1.2	-1.3	19.9*	-14.4	0.3
CC(=O)c1cnc2cc(-c3ccc(C)cc3)nn2c1C	/	1.5	-0.1	-139.7	-2.3
CC(=O)N(C)C[C@@H]1[C@@H](c2ccc(-c3ccc(F)cc3)cc2)[C@H](CO)N1C(C)=O	-0.2	/	/	/	-2.7
O=C(O)C(c1ccccc1)N1C(=O)/C(=C\c2ccc(-c3ccc(Br)cc3)o2)SC1=S (centres undefined)	1.7	0.6	27.5*	-16.2	17.5
O=C(N/N=C/c1ccc(O)cc1)c1[nH]c2ccc(Br)cc2c1-c1ccccc1	2.4	-1.6	-6.0	39.2	/
COC(=O)CCn1[nH]c(=O)c2ccccc2c1=O	/	-0.9	-1.8	-1.5	1.3
Nc1nc(N)nc(-c2ccc(Oc3ccccc3)cc2)n1	-0.5	-0.5	-0.1	-26.6	0.1
COc1ccc2c(c1)C1C=CCC1C(c1cc3c(cc1Br)OCO3)N2 (centres undefined)	/	67.8*	-0.2	-17.1	-2.1
COc1ccc(NC(=O)Nc2cccc3c2O[C@@H](CN(C)Cc2ccc(C(F)(F)F)cc2)[C@H](C)CN([C@@H](C)CO)C3=O)cc1	0.1	/	/	/	2.1
COc1ccc2c3c([nH]c2c1)[C@H](CO)N(Cc1ccccc1OC)CC31CN(S(=O)(=O)c2ccccc2)C1	1.3	/	/	/	/
Nc1ncnc2c1ncn2[C@@H]1O[C@H](CNC(=O)[C@@H](N)C2CCCCC2)[C@@H](O)[C@H]1O	-0.6	73.2*	-0.5	-2.5	-2.9
COc1ccc2c3c(n(C)c2c1)[C@@H](CO)N(C(=O)Nc1c(C)noc1C)CC31CCN(CC2CC2)CC1	0.9	/	/	/	/
Oc1c(C(Nc2ccccn2)c2cccnc2)cc(Cl)c2cccnc12 (centres undefined)	1.7	317.9*	-4.5	-22.6	/
COc1ccc(-c2oc3ccccc3c2C#CC(C)(C)O)cc1	-14.6	38.4*	-3.7	-9.6	-0.8
CC(Oc1ccccc1)C(=O)NC1C(=O)N2C1SC(C)(C)C2C(=O)O (centres undefined)	-0.9	0.4	-1.2	-18.4	/
CCN=c1scc(-c2ccc(F)cc2)n1/N=C/c1ccccn1	1.7	0.6	-0.4	-62.5	/
CCOc1ccc2c(C)nc(NC3=NC(C)(C)C=C(C)N3)nc2c1	10.6*	0.0	-3.0	-8.7	2.6
Cc1nnc(NC(=O)c2ccc3c(c2)OCO3)s1	0.8	-1.2	-2.3	-49.2	1.0
SMILES	TcdB GH inh	PfHsp40 yeast	FadD28 FP inh	PrP UTR inh	BioA inh
COc1ccc(CC(=O)NNC(=S)NC(=O)c2cccnc2)cc1	14.8*	-0.9	-1.7	-15.9	0.4
O=c1ccc2ccc(O)cc2o1	-0.5	-1.1	-3.9	-2.4	2.7
Cc1cc(C)nc(NC(=O)CSc2nc3cc(Cl)ccc3s2)n1	/	66.1*	-1.7	-40.9	0.1
Cc1ccccc1S(=O)(=O)NCC[C@@H]1CC[C@H](NC(=O)C2CC2)[C@H](CO)O1	-0.6	/	/	/	-1.5
O=C(COc1ccc(-c2nnco2)cc1)NC1CCS(=O)(=O)C1 (centres undefined)	1.0	31.3*	-2.4	-11.0	10.8
CCC1(c2ccc(Cl)cc2)NC(=S)N(c2ccccc2)N1 (centres undefined)	1.7	0.2	-0.7	-15.7	-0.2
CCOc1ccc(/C=N/n2nnnc2N)cc1O	19.0*	0.8	-1.0	-0.4	0.9
CNC(=O)c1sc(-c2ccccc2)nc1C	/	93.3*	-3.0	-4.0	0.1
O=C(CN1CCN(c2ncc(C(F)(F)F)cc2Cl)CC1)NCCNc1ncc(C(F)(F)F)cc1Cl	/	293.6*	-1.6	-10.6	-0.8
Cc1ccc(S(=O)(=O)N2C(c3ccc(Cl)c(Cl)c3)CC=C(C(=O)O)C2c2ccc(Cl)cc2)cc1 (centres undefined)	0.4	/	/	/	/
COc1cccc(/C=N/NC(=O)c2nc(-c3ccccc3)cc(-c3ccccc3)n2)c1O	/	253.5*	-2.1	-20.6	-0.6
C[C@@H]1CN([C@H](C)CO)C(=O)c2cc(NC(=O)Cc3ccccc3)ccc2O[C@H]1CN(C)C(=O)Nc1ccc2c(c1)OCO2	-0.6	/	/	/	0.0
Cc1ccnc2c1ccc1cccnc12	0.6	0.8	-3.4	25.9	0.5
O=C(O)c1c(C(=O)O)c(-c2ccc(Br)cc2)n2c1CSC2	0.6	-0.9	12.6*	-19.0	0.4
O=C1c2ccccc2C(=O)c2cc(N3CCCCC3)ccc21	-1.3	0.6	-3.0	45.6	-2.8
CC(=O)NS(=O)(=O)c1ccc(N=c2ssc3c2-c2ccc(C)cc2NC3(C)C)cc1	/	-1.2	14.3*	-2.1	/
COc1ccccc1-c1ccc(C2[C@H]3CNC[C@@H]2N3C(=O)Nc2ccccc2Cl)cc1 (some centres undefined)	-1.9	/	/	/	/
C[C@@H]1CN([C@H](C)CO)C(=O)Cc2cc(NS(=O)(=O)c3cccs3)ccc2O[C@@H]1CN(C)C	-0.7	/	/	/	0.3
CC(C)NC(=O)N(C)C[C@H]1OCCCC[C@H](C)Oc2ccc(NC(=O)Nc3ccc(F)cc3)cc2C(=O)N([C@@H](C)CO)C[C@H]1C	-0.8	/	/	/	-1.1
C[C@H]1CCCCO[C@H](CN(C)S(C)(=O)=O)[C@@H](C)CN([C@@H](C)CO)C(=O)c2cc(NC(=O)c3ccncc3)ccc2O1	-9.0	/	/	/	0.1
O=C(c1ccc(Cl)cc1)N1CCN(c2ccc(F)cc2)CC1	/	109.7*	-1.8	-21.7	4.5
N#CC1=C(N)N(c2ccccc2)C(c2ccco2)C1(C#N)C#N (centres undefined)	/	-1.3	14.7*	-2.8	1.9
CCn1c(CNc2ccc(Cl)cc2)nnc1SCc1ccccc1	/	119.7*	-3.3	-15.1	1.1
Cn1nnc2cc(C(=O)Nc3ccccc3)ccc21	0.8	-1.7	-2.9	-66.9	1.2
Cc1ccc(S(=O)(=O)N2c3ccccc3OCC2c2ccccc2)cc1 (centres undefined)	/	1.9	-0.8	-14.1	-0.8
